From PubChem
Pf growth 96h: P. falciparum growth inhibition at 96 hour, primary screen for plastid delayed-death inhibitors; 320,000 tested, 6.9% active; P. falciparum luciferase reporter growth, 96 h; Potency, µM (highest dose often 28.7 µM), for inactives: top-dose activity change, negative = inhibition, usual class: inhibitors; also: potency is read from the fitted curve at half-maximal effect
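Erythrocytes infected with luciferase-expressing P. falciparum were dispensed at 2% hematocrit and 0.05% parasitemia (final), then incubated with compounds 96 hours at 37 C in 5% CO2. Luminescence after detection reagent addition reported growth.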
HCMV antiviral: inhibitors of human cytomegalovirus | HFF cells, HCMV-luciferase reporter, 72 h; active compounds read low | activity change, negative = inhibition, % at 57.5 µM | 410,000 tested, 4.5% active | AID 1259415; in the data active = activity change below about -60%; inconclusive = no clear call, values can overlap the other calls; inactive = above about -39%
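Cell-based, HFFs, 1000 cells/well, 16 h 37C; cpds in DMSO + HCMV-luc, MOI 1 PFU/cell; 72 h 37C; OneGlo luminescence after 5 min RT; norm. to buffer vs Salinomycin 10uM.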
Sm TGR block: S. mansoni TGR enzyme inhibition; Q962Y6; purified TGR, DTNB reduction, TNB absorbance 405 nm; AID 485364; Potency, µM (doses to about 114 µM), without a hit: at the top dose activity change, negative = inhibition, usual class: inhibitors; 360,000 tested, 3% active; also: potency is read from the fitted curve at half-maximal effect; nearly all actives have a fitted effect of over 60% in size
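TGR 20 nM + NADPH 100 uM (dispensed conc.), cpd preinc 15 min RT; start with NADPH (500 uM addition) then DTNB (15 mM addition). Kinetic TNB absorbance, 405 nm filter. Four-parameter Hill fit across titration.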
Pf growth 48h: inhibits P. falciparum growth in the first generation, 48 h; P. falciparum luciferase growth in erythrocytes, 48 h; 310,000 tested, 5.9% active; Potency, µM (highest dose often 28.7 µM), for the others: at the top dose activity change, negative = inhibition, hits mostly inhibitors; also: potency is read from the fitted curve at half-maximal effect
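Luciferase-expressing P. falciparum in infected erythrocytes (2% hematocrit, 0.1% parasitemia final) in RPMI 1640/0.5% Albumax were exposed to compound for 48 hours at 37 C, 5% CO2; growth read as luminescence.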
Giardia FBPA inh: Giardia lamblia aldolase inhibition; 290,000 tested, 0.71% active; AID 2451; Potency, µM (titrated, usually from 59.6 µM), for inactives: at the highest dose activity, negative = inhibition, usual class: inhibitors; A8B2U2; purified Giardia FBPA; also: potency is read from the fitted curve at half-maximal effect; nearly all actives have a fitted effect of over 55% in size
Target sequence (A8B2U2 whole entry, looked up): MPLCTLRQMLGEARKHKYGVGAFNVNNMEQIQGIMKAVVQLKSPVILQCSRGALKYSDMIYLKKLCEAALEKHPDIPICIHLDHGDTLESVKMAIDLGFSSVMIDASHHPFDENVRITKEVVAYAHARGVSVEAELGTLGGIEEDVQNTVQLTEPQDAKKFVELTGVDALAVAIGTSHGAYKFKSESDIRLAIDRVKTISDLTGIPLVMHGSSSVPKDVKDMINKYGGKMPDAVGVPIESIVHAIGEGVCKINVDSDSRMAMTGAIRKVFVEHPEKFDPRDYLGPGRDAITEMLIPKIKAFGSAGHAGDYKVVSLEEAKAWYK
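Giardia FBPA (40 nM reagent) was preincubated 10 min at RT with compound (up to 57.5 uM final), then substrate plus GAPDH/TPI/NAD/arsenate coupling system with diaphorase/resazurin was added; resorufin fluorescence (525/598 nm) was read after 20 min.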
The depositor's hits bear a star; i = inactive; ? = inconclusive; nt = no result given; [ ] = another dose, or the depositor's remark. Sampled rows, rich in hits. Any-hit rate of the full collection: about 14%. Unless noted, calls follow the shape of the dose curve; as a rule, active = well fitted curve in the direction sought with a large enough effect; inconclusive = small, poorly fitted or top-dose-only effect, or another doubt; inactive = no such curve, though single readings can be large; an effect the other way counts as inactive or inconclusive. % is scaled to controls: 0 for no effect and ±100 for the full control effect.

SMILES	Pf growth 96h	HCMV antiviral	Sm TGR block	Pf growth 48h	Giardia FBPA inh
Cc1ccc(-n2ncc3c(=O)[nH]c(SC(C)C)nc32)cc1	27%	-96*	4%	-1%	-2%
O=C(Cc1ccc(Cl)cc1)SCc1ccccc1	58%	15	-2%	22%	nt
CC(=O)N1CCc2cc(S(=O)(=O)NCC(=O)NCc3ccccc3Cl)ccc21	9.3µM*	-12	-3%	-14%	nt
CN(Cc1ccc(F)cc1)C(=O)CCc1nnc(-c2ccccc2)o1	8.3µM*	-16	-2%	13%	2%
COc1ccc(NC(=O)/C(C#N)=C/c2ccc(OCCN3CCOCC3)c(OC)c2)c(OC)c1	13µM*	nt	3%	-6%	nt
CCOC(=O)N1CCN(C(=O)c2oc3ccc(S(=O)(=O)N4CC(C)CC(C)C4)cc3c2C)CC1 (centres undefined)	nt	?	0%	?	-2%
Cc1cc(NC(=O)CCNS(=O)(=O)c2ccc3c(c2)oc(=O)n3C)ccc1Br	nt	-9	-12%	nt	nt
COc1ccc(OCC(=O)N(C)Cc2ccccc2)cc1	10%	-23	1%	1%	1%
COc1ccc(-c2nn(-c3ccccc3F)cc2CNCCn2nc(C)cc2C)cc1	19%	-73*	26%	?	1%
Cn1c(-c2ccsc2)cc2c(Nc3ccc(Oc4ccccc4)cc3)nccc21	nt	-89*	nt	nt	nt
CCc1nc2ccc(C(=O)Nc3cc(-c4ccccc4)ccc3OC)cn2c1N(C)Cc1nccs1	nt	-12	nt	nt	nt
CC1=N/C(=C\c2ccc([N+](=O)[O-])cc2)C(=O)N1c1ccc(F)cc1F	35%	-9	-31%	?	-3%
CCCCOP(=O)(c1ccc(N(C)C)cc1)C(O)c1ccc(N(C)C)cc1 (centres undefined)	-22%	31	7%	-13%[0.00184 µM]	0%
COc1cc(C(=O)O[C@H]2C/C(C)=C/CC[C@]3(C)O[C@@H]3C(O)C2C(C)C)cc(OC)c1OC (some centres undefined)	4.1µM*	-27	-3%	?	-14%
CCc1cc(=S)n2c([nH]c3ccccc32)c1C#N	8%	nt	1.6µM*	12%	3%
Cc1ccc(C(=O)Nc2ccc(-c3nc4ccccc4s3)c(O)c2)c(C)c1	nt	-63*	31%	nt	nt
CC(C)(C)c1ccc(NC(=O)c2c(F)cccc2Cl)cc1	9.3µM*	-36	-6%	?	-24%
CCCCCNS(=O)(=O)c1cc2c3c(c1)CCC(=O)N3CCC2	16%	-8	-21%	-2%	5%
COc1ccc(N2CCN(CCNC(=O)Nc3ccc(C)cc3Cl)CC2)cc1	2.3µM*	2	3%	1%	-1%
Cc1cnc(C)c(Nc2nc(C(N)Cc3ccc(Cl)cc3)cs2)n1 (centres undefined)	nt	-12	nt	nt	nt
CCCc1c(O)nc(SCCN(CC)CC)[nH]c1=O	nt	72	-4%	-8%	-12%
O=C(c1ccc(CNS(=O)(=O)c2ccc(F)cc2)cc1)N1CCCCCC1	nt	9	nt	nt	nt
O=C(NC1CCSc2ccccc21)c1cc(S(=O)(=O)N2CCOCC2)ccc1F (centres undefined)	-1%	-37	-21%	-11%	nt
COc1ccc(Cc2noc(CN3CCCC(OCc4ccccn4)C3)n2)cc1OC (centres undefined)	13µM*	6	-4%	?	-2%
O=C(NCCS(=O)(=O)c1ccc(Br)cc1)c1ccc(Cl)cc1Cl	22%	-7	-5%	3%	2%
SMILES	Pf growth 96h	HCMV antiviral	Sm TGR block	Pf growth 48h	Giardia FBPA inh
COc1ccc(O[C@H]2C=C[C@@H](c3ccccc3)O[C@@H]2COC(=O)CC/C(C)=N/O[C@@H](C)CN2CCCCc3nc(C)c(C)cc32)cc1	8.3µM*	nt	-26%	5.9µM*	-12%
CCCCOc1ccc(S(=O)(=O)N2CCCCCC2)cc1	12µM*	6	-5%	-13%	1%
COc1ccc(N2CC(NC(=O)c3ccc(Br)o3)CC2=O)cc1 (centres undefined)	nt	5	1%	nt	nt
Cc1ccc(N(C)C(=O)CCS(=O)(=O)c2ccc3c(c2)oc(=O)n3C)cc1	15µM*	-19	?	21%	?
CC(=O)Nc1cc(-c2ccc(C(=O)N3CCOCC3)cc2)cn2c(-c3ccc(S(C)(=O)=O)cc3)cnc12	nt	17	nt	nt	nt
Cc1noc(C)c1NC(=O)Nc1cccc2c1O[C@H](CN(C)C(=O)NC(C)C)[C@@H](C)CN([C@H](C)CO)C2=O	nt	38	nt	nt	nt
C=CCn1cc(C(=O)NCC2CCCO2)c(=O)c2cc(S(=O)(=O)N3CCCCCC3)ccc21 (centres undefined)	4%	-37	0%	12µM*	11%
Cc1cc(C)nc(N2CCC(C(=O)NCc3ccco3)CC2)n1	-7%	-17	-2%	21%	0%
COc1ccc(Oc2ccc3c(-c4ccccc4F)noc3n2)c(F)c1	nt	0	nt	nt	nt
COc1ccc2c(c1)C(C)=CC(C)(C)N2C(=O)CSc1nnc(-c2ccc(C)cc2)o1	-2%	-22	16%	9.3µM*	?
CC(/C=N/NC(=O)Cc1cccs1)=C\c1ccco1	-25%	25	?	53%	-29%
O=C1NCCCC2c3cc(O)c4ccccc4c3OC12N1CCCCC1 (centres undefined)	20%	?	2µM*	8.3µM*	0.56µM*
CCOc1cc(CNCCO)cc(Br)c1OCc1ccccc1Cl	12µM*	-3	-3%	10µM*	-2%
Cc1ccc(/C=C/C(O)=C2/C(=O)N(C)C3(C)CC2c2ccccc2O3)cc1 (centres undefined)	12%	-98*	-5%	12µM*	-9%
Cc1ccc(/C=C/C(=O)Nc2sc3c(c2C#N)CCCC3)o1	i	2	45µM*	23%	1%
CC(C)(C)OC(=O)NCCc1nnc(SCc2ccccc2Cl)o1	-4%[5.75 µM]	14	-27%	?	-2%
CCCC(c1nnnn1CC(=O)OCC)N(Cc1cc2c(C)cc(C)cc2[nH]c1=O)C1CCCC1 (centres undefined)	nt	82	?	13µM*	-5%
CCOC(=O)[C@H]1[C@H]2COc3ccc(Br)cc3[C@@H]2N2C(=O)c3ccc(Cl)cc3NC(=O)[C@@]12C	?	-17	-4%	9.3µM*	nt
C=C1C(=O)O[C@H]2[C@H]1[C@H](OC(=O)/C(C)=C\C)C[C@]1(CO1)[C@@H]1[C@H](OC(C)=O)C=C(C)[C@]21O	nt	-18	nt	nt	nt
C=C1C(=O)O[C@H]2[C@H]1[C@H](OC(=O)CC(=O)O[C@@H]1C[C@@H](C)[C@@H]3C=CC(=O)[C@@]3(C)[C@H]3OC(=O)C(=C)[C@H]13)C[C@@H](C)[C@H]1C=CC(=O)[C@]12C	?	-38	8.9µM*	?	-9%
COc1ccccc1-c1cnc(C(O)c2ccc(Cl)cc2C)[nH]1 (centres undefined)	nt	18	nt	nt	nt
COC(=O)C(O)(c1ccccc1)C(Nc1ccc(OC)cc1)c1ccc(Cl)cc1 (centres undefined)	nt	-3	nt	nt	nt
CCOc1cc(CNCCc2c[nH]c3ccccc23)cc(Cl)c1OCC(N)=O	4.7µM*	4	-30%	?	-2%
O=C(N/N=C/C=C/c1ccccc1[N+](=O)[O-])c1cccs1	?	?	-16%	21%	-7%
CCc1cc2c(=O)c(-c3ccc4c(c3)OCCO4)c(C)oc2cc1OS(C)(=O)=O	4.1µM*	-63*	-1%	?	2%
O=P(O)(c1ccccc1)c1ccccc1O	12µM*	-21	15%	2%	6%
